Assay results published in PubChem BioAssay AID686970 (National Center for Advancing Translational Sciences (NCATS), 2013).
Hit rate of the full screen: of about 360,000 compounds, about 6,000 (1.7%) were called active. About 8% were inconclusive and are not listed. The call rests on the fitted dose curve; in most records, active means well fitted cell-killing curve with a large enough effect; inconclusive means small, poorly fitted or top-dose-only effect, or effect the other way; inactive means flat fitted curve, though single readings scatter. Only a selection was taken, and actives are over-represented in it overall.

Experiment: qHTS for induction of synthetic lethality in tumor cells producing 2HG: qHTS for the HT-1080-NT fibrosarcoma cell line;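 further: NT is the 2HG producing partner of a matched IDH1 knockdown line; nearly all actives have a fitted effect of over 55% in size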;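 on activity, negative = less viability: 0% = DMSO-treated cells and -100% = media-only wells without cells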
Details: HT-1080-NT fibrosarcoma viability, CellTiter-Glo ATP luminescence, 48 h; series mostly up to 46.1 µM; activity, negative = less viability: at the top concentration
Outline: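 Fibrosarcoma NT cells, 750 per well in 5% FBS RPMI, were exposed to compound for 48 hours. Viability: CellTiter-Glo luminescence.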
Potency means the concentration at half of the fitted maximal effect.

SMILES	activity, negative = less viability	Potency
O=C(NCc1cccnc1)c1ccc2nc([C@@H]3O[C@H](CO)[C@H](O)[C@H](O)[C@H]3O)[nH]c2c1	28.8% (inactive)	–
CCCS(=O)(=O)NC(=O)C1(C)CCCN(C(=O)c2ccnc(Cl)c2)C1 (configuration not stated)	22.2% (inactive)	–
CCCCCc1c(C)nc(N2CCN(Cc3ccc4c(c3)OCO4)CC2)[nH]c1=O	2.77% (inactive)	–
O=S(=O)(Nc1ccc(O)c2ccccc12)c1ccc(OC(F)(F)F)cc1	–	23.1 µM (active)
C[C@H]1CN([C@@H](C)CO)C(=O)c2cc(-c3ccccc3F)cnc2O[C@H]1CN(C)C(=O)C1CCOCC1	0.535% (inactive)	–
Cc1nn(C)c(C)c1NS(=O)(=O)c1ccc(OC(F)(F)F)cc1	-7.69% (inactive)	–
O=C(NCCc1cccc(F)c1)C1CC(O)CN1C(=O)Nc1ccccc1 (configuration not stated)	5.15% (inactive)	–
O=C(NCc1ccc(F)cc1)c1cc(C2CCCCN2C(=O)C2CCCCC2)on1 (configuration not stated)	1.47% (inactive)	–
COc1cc2c(=O)n(C)c3ccccc3c2cc1OC	4.63% (inactive)	–
CN1CCN(C2Cc3ccc(Cl)cc3Sc3ccc(F)cc32)CC1 (configuration not stated)	–	14.6 µM (active)
Cc1cccc(NC(=O)C(C)SCc2ccccc2)c1 (configuration not stated)	-15.9% (inactive)	–
CCCCN1C(=O)C(CC(=O)NC(c2ccccc2)c2ccccc2)CC(C(=O)N2CCOCC2)=C1C (configuration not stated)	7.54% (inactive)	–
O=C(c1ccc(N2CCCC2=O)cc1)N1CCN(c2ccc(C(F)(F)F)cc2[N+](=O)[O-])CC1	-4.69% (inactive)	–
OC[C@@H]1CN(Cc2ccc(Cl)cc2)C[C@H](n2cnc3c(NCc4ccncc4)ncnc32)O1	-7.01% (inactive)	–
COc1cccc(-n2cc3c(c2-c2ccccc2)c(=O)n(C)c(=O)n3C)c1	-10.2% (inactive)	–
Oc1c(C(c2ccccn2)N2CCOCC2)ccc2cccnc12 (configuration not stated)	–	0.355 µM (active)
Cc1ccc(C(=O)Nc2nc3ccc(Cl)cc3s2)o1	-1.78% (inactive)	–
CC1(C(=O)NCc2ccccc2)CSCC(=O)N1CCCn1ccnc1 (configuration not stated)	13.7% (inactive)	–
CC1(C(=O)NS(=O)(=O)c2cccs2)CCN1C(=O)Cc1ccc(-c2ccccc2)cc1 (configuration not stated)	0.809% (inactive)	–
Cc1ccc(-c2nc3c(Cl)cc(C(F)(F)F)cn3c2Cc2cccc(Cl)c2)cc1	14% (inactive)	–
COc1ccc(-c2ccc(CN3C(C(C)C)C(=O)N(Cc4cn(CC5CCCCC5)nn4)CCS3(=O)=O)cc2)cn1 (configuration not stated)	0.744% (inactive)	–
Cc1ccccc1N(C(=O)CNC(=O)c1cccs1)C(C(=O)NC1CCCC1)c1ccncc1 (configuration not stated)	12.9% (inactive)	–
Cc1ccc(NC(=O)Cn2nnc(C(=O)NCc3ccco3)c2N)c(C)c1	–	20.6 µM (active)
CCC(C)NC(=O)c1ccc(N2CCC3(CC2)OCCO3)c([N+](=O)[O-])c1 (configuration not stated)	0.381% (inactive)	–
COc1ccc(C2CC(c3ccccc3)=NN2C(=O)COC(=O)COc2ccccc2)cc1 (configuration not stated)	5.99% (inactive)	–

SMILES	activity, negative = less viability	Potency
COc1ccc(Sc2ccc(NC(=O)c3cccc(Cl)c3)cc2C#N)cc1	-13.9% (inactive)	–
CN(Cc1ccccc1)CC(O)COc1ccc(CNCc2cc3ccccc3s2)cc1 (configuration not stated)	–	20.6 µM (active)
CCNC(=O)C1(C)CCCN(C(=O)c2ccc3ccccc3n2)C1 (configuration not stated)	18.6% (inactive)	–
CCc1nc2c(OCCOc3ccccc3)cccn2c1N(C)C(=O)c1ccc(OC)cc1	0.153% (inactive)	–
CC1CCCC(NC(=O)COC(=O)c2ccccc2C(=O)N(C)C2CCCCC2)C1C (configuration not stated)	-15.3% (inactive)	–
Cc1cccc2cc3c(N)c(C(=O)N4CCCc5ccccc54)sc3nc12	–	3.26 µM (active)
COCCSc1nnc(NC(=O)CCS(=O)(=O)Cc2ccccc2)s1	21.1% (inactive)	–
Fc1cccc(Cc2c(-c3ccc(Cl)cc3)nc3ccc(Cl)cn23)c1	-1.75% (inactive)	–
COc1cccc(/C=C2\SC(=S)N(CCCC(=O)N3CCOCC3)C2=O)c1	0.898% (inactive)	–
N=c1c2c(-c3ccccc3)c(-c3ccccc3)oc2ncn1Cc1ccco1	–	23.1 µM (active)
O=C(N/N=C/c1ccc(Cl)cc1)c1nc2ccc([N+](=O)[O-])cc2c(=O)[nH]1	7.24% (inactive)	–
O=C(OC1CC2CC1[C@H]1CCCCN1C2=O)N1CCOCC1 (some centres not stated)	16% (inactive)	–
COc1ccc(CNC(=O)C(Cc2ccccc2)n2cccc2)cc1 (configuration not stated)	12.5% (inactive)	–
CC1(C(=O)NCc2ccc3c(c2)OCO3)CCN1C(=O)Cc1cccc2ccccc12 (configuration not stated)	0.53% (inactive)	–
COc1cccc(C(O)c2nc(-c3ccc(C)c(C)c3)cs2)c1 (configuration not stated)	-23.1% (inactive)	–
CCOC(=O)N1CCN(CCC(=O)Nc2ccccc2)CC1	16.3% (inactive)	–
CCCCN1CC(C)(C)[C@H](CC(=O)Nc2ccc(Br)cc2)C1=O	15.3% (inactive)	–
CCc1cc(-c2nnn(CCC3COCCO3)c2CC)ccc1-c1cn(Cc2ccc3ccccc3c2)nn1 (configuration not stated)	-13.9% (inactive)	–
CCN(C(=O)Nc1cccc2ccccc12)c1ccccc1	-0.44% (inactive)	–
Cc1ccc(C(=O)OCC(=O)NC2CCCCCCC2)cc1C	17.5% (inactive)	–
Cc1cc(N)n2nc(-c3ccc(C(C)(C)C)cc3)cc2n1	–	16.4 µM (active)
CCNC(=O)c1ccc(OCC(=O)Nc2ccc(F)cc2)c(OC)c1	6.01% (inactive)	–
COC(=O)COc1cccc2c(=O)n(CC(=O)NCCc3ccc(OC)c(OC)c3)ccc12	21.4% (inactive)	–
O=c1[nH]c2ccccc2n1C1CCN(CCOc2ccccc2)CC1	-14.8% (inactive)	–
COc1cccc(/C=N/Nc2ncc(C(F)(F)F)cc2Cl)c1O	–	16.4 µM (active)

SMILES	activity, negative = less viability	Potency
COc1cccc2sc(N(CCCN(C)C)C(=O)C(c3ccccc3)c3ccccc3)nc12	–	20.6 µM (active)
Cc1ccccc1NC(=O)Cc1nc(COC(=O)c2ccc(C(F)(F)F)cc2)cs1	-8.34% (inactive)	–
O=C(Nc1ccc(Cl)cc1)Nc1nnc(/C=C/c2ccccc2)s1	-3.6% (inactive)	–
COc1cccc(-c2ccc3c(c2)N(Cc2ccccc2OC)C(=O)C(C)S3)c1 (configuration not stated)	14% (inactive)	–
Cc1ccc(S(=O)(=O)N(Cc2cccc([N+](=O)[O-])c2)C(=O)N2CCN(C)CC2)cc1	-5.22% (inactive)	–
CCn1c(=S)[nH]c2sc3c(c2c1=O)CCCCC3	-29.9% (inactive)	–
COc1ccc(OC)c(CN2C(=O)CCC2(C)c2nnnn2Cc2ccccc2)c1 (configuration not stated)	6.01% (inactive)	–
COc1ccccc1CNC(=O)c1cc(-c2cc(F)ccc2OC)n[nH]1	-1.62% (inactive)	–
CC1(c2cccc(Br)c2)NC(=O)N(CC(=O)NCCC2=CCCCC2)C1=O (configuration not stated)	-1.7% (inactive)	–
NC(Cc1ccc(F)cc1)c1csc(Nc2nncc3ccccc23)n1 (configuration not stated)	–	23.1 µM (active)
O=C(CN1CCN(Cc2ccccc2)CC1)Nc1ccc(F)c(F)c1	-3.12% (inactive)	–
Cc1ccc(NC(=O)COC(=O)CN2CCSC2=O)cc1F	2.14% (inactive)	–
COC(=O)[C@]12CCCCC=C1N(Cc1ccccc1)C(=O)[C@H](CC(=O)NCc1ccc(C)o1)C2	17.2% (inactive)	–
COc1ccc(C)cc1-n1nnnc1SCc1nc2ccccc2c(=O)[nH]1	–	14.6 µM (active)
CCCCCCN1C[C@H](O)[C@@H](n2cc(C3CC3)nn2)C[C@@H]1c1ccc(Cl)cc1	-1.63% (inactive)	–
COC(=O)c1ccc2nc(-c3ccccc3)c(Cc3ccc(OC)cc3C)n2c1	9.2% (inactive)	–
CCNC(=O)C1(C)CCCN(Cc2noc(-c3ccccc3OC)n2)C1 (configuration not stated)	19.6% (inactive)	–
COc1ccc(NC(=O)CN2C(=O)NC(C)(c3ccccc3)C2=O)cn1 (configuration not stated)	5.3% (inactive)	–
COc1ccc(CNC(=O)Cc2ccc(-c3ccccc3)cc2)cc1OC	–	14.6 µM (active)
CCCCC[C@@H]1C=C(C(=O)OCC)[C@H](c2ccccc2)N1S(=O)(=O)c1ccc(C)cc1	-18.3% (inactive)	–
CC[C@]1(O)C[C@@H]2CN(CCc3c([nH]c4ccccc34)[C@@](C(=O)OC)(c3cc4c(cc3OC)N(C)[C@H]3[C@@](O)(C(=O)OC)[C@H](OC(C)=O)[C@]5(CC)C=CCN6CC[C@]43[C@@H]65)C2)C1	–	0.082 µM (active)
CC(=O)Nc1cc(-c2ccccc2N(C)C)cn2c(-c3ccc(F)c(Cl)c3)cnc12	–	29.1 µM (active)
O=c1[nH]c(N2CCN(Cc3ccc4c(c3)OCO4)CC2)nc2c1CCCC2	15.1% (inactive)	–
Cc1ccc(NC(=S)N(CCN2CCCCC2)Cc2ccco2)cc1C	-4.57% (inactive)	–
O=C(COc1ccc(S(=O)(=O)N2CCCC2)cc1[N+](=O)[O-])N1CCCCC1	3.38% (inactive)	–

SMILES	activity, negative = less viability	Potency
CC(=O)Nc1ccc(Nc2c3ccccc3nc3ccccc23)cc1	–	14.6 µM (active)
COc1ccc(NS(=O)(=O)c2ccc(N3CCOCC3)c(NC(=O)/C=C/C(=O)O)c2)cc1	10.2% (inactive)	–
COc1ccc(Nc2cc(C)nc(-n3nc(C)cc3C)n2)cc1	–	1.12 µM (active)
COc1cccc(-n2cc(C(=O)O)c3ccccc3c2=O)c1	–	14.1 µM (active)
CC(C)(C)c1ccc(/C=C/C(=O)Nc2ncccn2)cc1	-10.7% (inactive)	–
Cc1cc(Br)cn2c(Cc3ccccc3C(F)(F)F)c(C3CCCCC3)nc12	22.8% (inactive)	–
CN(Cc1c(F)cccc1Cl)C(=O)COC(=O)Cn1cnc2ccccc2c1=O	1.04% (inactive)	–
COc1ccccc1NC(=O)N(O)C1(C#N)CCCCC1	4.03% (inactive)	–
O=C(Nc1ccc(C(=O)N2CCOCC2)cc1)Nc1cccc(C(F)(F)F)c1	3.58% (inactive)	–
Cc1cc(C)nc(SCc2ccccc2C#N)n1	-13.3% (inactive)	–
COc1cccc(-c2nc3nc(C)cc(C)n3c2NC2CCCCC2)c1	4.57% (inactive)	–
Nc1[nH]c(C(=O)c2ccccc2)c(-c2ccc(Br)cc2)c1C(=O)NC1CC1	0.942% (inactive)	–
Cc1cc(C)cc(OCC(=O)NNC(=O)c2cc3ccccc3oc2=O)c1	10.5% (inactive)	–
COc1ccc(CN2CCCC(CNC(=O)c3ccc(F)cc3)C2)cc1OC (configuration not stated)	4.21% (inactive)	–
CCN(CC)CCn1c2ccc(Cl)cc2c2nc(C)sc21	–	28.2 µM (active)
CCC(C)N(C(=O)CSc1nnnn1-c1ccccc1OC)C1CCS(=O)(=O)C1 (configuration not stated)	-3.07% [at 9.24 µM] (inactive)	–
CCc1ccccc1NC(=O)[C@@H]1CCC(=O)N1C1OC(=O)c2c1ccc(OC)c2OC (some centres not stated)	0% (inactive)	–
CC1(C(=O)NS(=O)(=O)C2CC2)CCCN(C(=O)CSc2ccccc2)C1 (configuration not stated)	22.9% (inactive)	–
O=C(O)C1CCCN1c1nc(Cl)ccc1[N+](=O)[O-] (configuration not stated)	2.51% (inactive)	–
OC[C@@H]1CN(Cc2ccc3c(c2)OCO3)C[C@H](n2cnc3c(NCc4ccco4)ncnc32)O1	8.23% (inactive)	–
COC(=O)COc1cccc2c(=O)n(CC(=O)NCc3ccccc3)ccc12	–	2.59 µM (active)
COc1cccc(CNC(=O)c2n[nH]c3ccccc23)c1	-22% (inactive)	–
